In all, about 130,000 compounds went through this assay and about 1,200 (0.92%) were called active. Entries that show only a call come without a potency. About 3% were inconclusive and are not listed. Only a selection was taken, and actives are over-represented in it overall. Unmarked numbers belong to inactive results. Calls follow the shape of the dose curve; as a rule, active = well fitted cell-killing curve with a large enough effect; inconclusive = small, poorly fitted or top-dose-only effect; inactive = no such curve, though single readings can be large or run the other way.
assay: qHTS Screen for Compounds that Selectively Target Cancer Cells with p53 Mutations: Cytotoxicity of p53ts Cells at the Permissive Temperature; details: H1299-p53A138V at 32C, ATP luminescence viability, 24 h; series mostly up to 46.1 µM; also: nearly all actives have a fitted effect of over 55% in size
Source text: NIH Chemical Genomics Center [NCGC] NIH Molecular Libraries Screening Centers Network [MLSCN] MLSCN Grant: 1 X01 MH079844-01 Assay Submitter (PI): Dr. SUN, YI, University of Michigan NCGC Assay Overview: Synthetic Lethal Screen for Compounds to Kill Cancer Cells with p53 Mutation. Tumor suppressor gene p53 serves as a major cellular barrier against tumorigenesis. […] The goal of this screening is to identify small molecule probes that selectively kill cancer cells with mutations in p53. This screening was carried out using two lines of H1299 lung cancer cells. The H1299-p53 A138V line express a temperature sensitive p53 mutant (p53ts) in which the mutant p53 protein (A138V) is in the mutant confirmation when grown at 39C (the nonpermissive temperature) and in the wild type conformation when grown at 32C (the permissive temperature). A H1299-neo line (p53 null) grown at both 39C and 32C were used as counter-screens to filter out false positive associated with temperature shifting. The small molecular compounds that selectively target mutant p53-containing cancer cells were selected as candidate probes for further study. A cytotoxicity assay based on the measurement of ATP contents in cells was used in this screen. Concentration-responses of all the compounds in the library collection were determined in qHTS using the cell lines and temperature conditions as above.
NCGC Assay Protocol Summary: Both the H1299-p53A138V and H1299-neo cell lines were provided by Dr.Yi Sun, a PI at the University Michigan. The cells were maintained and cultured at 37C. The resuspended frozen cells were used to plate the cells in the 1536-well assay plates at a density of 600 cells per well in 5 ul medium. The assay plates with the cells were incubated at 37C for 16 to 30 hours before the experiments. The library compounds in DMSO solution were added to the cells in assay plates and incubated 24 hours at 39C (for mutant p53 conformation) or 32C (for normal p53 conformation as control). An ATP_lite assay kit (PerkinElmer) was used to determine the cell viability. Tomaxifen (100uM) was used as the positive control for cell killing. Data were normalized to the controls for basal activity (DMSO only) and 100% killing (100uM tamoxifen). AC50 values were determined from concentration-response data modeled with the standard Hill equation. P53 assay protocol: 1. Reagent; 5 uL H1299-p53A138V or H1299-neo cell cells/well 2. Time; overnight; 37C incubation 3. Compounds; 23 nL; 5.9 nM to 46 uM 4. Controls; 23 nL; Tamoxifen 100 uM 5. Time; 24 hr; 37C incubation 6. Reagent; 3 uL; ATP_Lite reagent 7. Time; 20 min; Room Temperature 8. Detection; Luminescence; Viewlux plate reader Keywords: p53, synthetic lethal, cancer, cell viability, cytotoxicity, H1299 cell line, luminescence, MLSMR, MLSCN, NIH Roadmap, qHTS, NCGC
Potency is read from the fitted curve at half-maximal effect.

SMILES | Potency | activity change, negative = cytotoxicity
CCN1C[C@]2(COC)C(O)C[C@H](OC)[C@@]34C5C[C@]6(O)C(OC)C(O)[C@](OC(C)=O)(C5C6OC(=O)c5ccccc5)C(C(OC)C23)C14 (stereo not given in full) | inactive | 
C[C@H](CCC(=O)O)[C@H]1CC[C@@H]2[C@H]3CC[C@H]4C[C@H](O)CC[C@@]4(C)[C@@H]3CC[C@@]21C |  | 5.89% [at 9.22 µM]
CN(C)c1cccc(C(=O)Nc2nc3ccc(S(=O)(=O)NC(C)(C)C)cc3s2)c1 | inactive | 
CC(=O)c1c(O)c(C)c(O)c(Cc2c(O)c3c(c(C(=O)/C=C\c4ccccc4)c2O)OC(C)(C)C=C3)c1O | inactive | 
CC(C)(c1ccc(OC[C@@H]2CO2)cc1)c1ccc(OC[C@H]2CO2)cc1 | 12.6 µM (active) | 
Cn1cc(/C=C/c2nc3ccccc3c(=O)n2-c2ccccc2)c2ccccc21 | inactive | 
C=CC#N |  | -9.3% [at 1.84 µM]
O=C(Nc1ccc(Cl)cc1C(=O)c1ccccc1)c1cc(Cl)cc(Cl)c1 | inactive | 
Cc1ccc(Cl)cc1N1CCN(C(=O)C2CCC(CNS(=O)(=O)c3cccs3)CC2)CC1 (stereo not given) | inactive | 
Cc1ccc(-n2c(/C=C/c3cccc(C(F)(F)F)c3)nc3ccccc3c2=O)cc1 | inactive | 
CCOC(=O)c1ccc(N2C(=O)c3[nH]nc(-c4ccccc4)c3C2c2ccc(C(C)C)cc2)cc1 (stereo not given) | inactive | 
CC(C)Oc1ccc(NC(=O)c2cc3ccccc3o2)cc1 | 6.31 µM (active) | 
CN(C)C1C(=O)C(C(N)=O)=C(O)[C@@]2(O)C(=O)C3=C(O)c4c(O)cccc4[C@@](C)(O)C3C[C@@H]12 (stereo not given in full) | inactive | 
COc1ccc(NC(=O)Nc2cccc3cccnc23)cc1 | 12.6 µM (active) | 
Cc1cccc(Cn2cccc(C(=O)Nc3ccc4c(c3)OCCO4)c2=O)c1 | inactive | 
Cc1ccc(NC(=O)N(Cc2ccc3c(c2)OCO3)C2CCN(Cc3ccccc3)CC2)cc1F | inactive | 
CC[C@@H]1CN2CC[C@@H]1C[C@H]2[C@H](O)c1ccnc2ccc(OC)cc12 | inactive | 
CC(C)Nc1nc(Cl)nc(NC(C)C)n1 | inactive | 
N#Cc1c(Cl)c(Cl)c(Cl)c(C#N)c1Cl | 3.98 µM (active) | 
Cc1nnc(NC(=O)c2cccn(Cc3cccc(F)c3)c2=O)s1 | inactive | 

From PubChem BioAssay AID924 (National Center for Advancing Translational Sciences (NCATS), 2007)
